From PubChem BioAssay
hcDAF-12 act: H. contortus DAF-12 activation, primary screen | HEK293 hcDAF-12 lit1-tk-luc reporter, luminescence; 0% DMSO, 100% Δ7-dafachronic acid | activation, % at 6.8 µM | 370,000 compounds, 1.4% hits;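 active = activation above the mean of all tested compounds plus 3 SD, cut at about 5.5% in these data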;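 also: 100% = response to 3 µM Δ7-dafachronic acid high control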
FXN GAA850 act: frataxin GAA850 promoter activation; HEK293 lucGAA850 FXN promoter luciferase reporter, 24 h; percent of 10 µM SAHA response; activation, % at 6 µM; 360,000 compounds, 0.56% hits; AID 540364;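 active = activation above the average of all compounds screened plus 3 SD, cutoff fixed separately per campaign, cut at about 7.5% in these data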;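 also: 0% = DMSO wells and 100% = 10 µM SAHA wells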
ssDAF-12 act: activates DAF-12 receptor from parasite S. stercoralis | 370,000 compounds, 1% hits | HEK293 ssDAF-12/GRIP1 lit1-tk-luc reporter, luminescence; % of 3 µM dafachronic acid response | activation, % at 6.8 µM;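 active = activation above the mean over all tested compounds plus 3 SD, cut at about 0.9% in these data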;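 also: 0% = DMSO-only wells and 100% = 3 µM delta7-dafachronic acid wells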
DAX1 inh-1: blocks DAX1 repression of SF-1 activated StAR promoter | inhibition, % at 6.8 µM | HEK293T StAR-luciferase reporter, SF-1/DAX-1 repression relief | 370,000 compounds, 1.1% hits;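 active = inhibition above the mean over all tested compounds plus 3 SD, cut at about 3.6% in these data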;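 also: 0% = DAX-1 cells with DMSO and 100% = cells lacking DAX-1 with DMSO; higher inhibition means more luminescence from relief of DAX-1 repression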
DAX1 inh-2: inhibits human nuclear receptor DAX1 | P51843 | HEK293 Gal4-DAX1 luciferase reporter, luminescence | inhibition, % at 6.75 µM | 340,000 compounds, 0.99% hits;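 active = inhibition above the mean over all tested compounds plus 3 SD, cut at about 4.2% in these data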;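 also: 0% = DAX1-transfected cells with DMSO and 100% = empty-vector control cells with DMSO; inhibition shows as a rise in luminescence from relieved DAX1 repression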
hgDAF12 agonist: activates the H. glycines DAF-12 receptor ligand-binding domain; HEK293 GAL4-hgDAF12 UAS-luciferase reporter, agonist luminescence; normalized to butyrate control; activation, % at 6.8 µM; 370,000 compounds, 1.8% hits;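 active = activation above a cutoff set at the mean of all screened compounds plus 3 SD, cut at about 10% in these data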;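 also: 0% = DMSO wells and 100% = sodium butyrate wells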
DAX1 conf: confirmation of human DAX1 (NR0B1) inhibitors | inhibition, % at 6.8 µM | HEK293T StAR-promoter luciferase reporter, SF-1/DAX-1 repression | shares compounds with DAX1 inh-1 | AID 652134 | 2,400 compounds, 87% hits;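 active = inhibition above the average of every tested compound plus 3 SD, cut at about 3.8% in these data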;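 also: 0% = DAX-1 cells with DMSO and 100% = no DAX-1 control cells with DMSO; active compounds raise luminescence by relieving repression of the StAR reporter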
Target sequence (P51843 whole entry, looked up): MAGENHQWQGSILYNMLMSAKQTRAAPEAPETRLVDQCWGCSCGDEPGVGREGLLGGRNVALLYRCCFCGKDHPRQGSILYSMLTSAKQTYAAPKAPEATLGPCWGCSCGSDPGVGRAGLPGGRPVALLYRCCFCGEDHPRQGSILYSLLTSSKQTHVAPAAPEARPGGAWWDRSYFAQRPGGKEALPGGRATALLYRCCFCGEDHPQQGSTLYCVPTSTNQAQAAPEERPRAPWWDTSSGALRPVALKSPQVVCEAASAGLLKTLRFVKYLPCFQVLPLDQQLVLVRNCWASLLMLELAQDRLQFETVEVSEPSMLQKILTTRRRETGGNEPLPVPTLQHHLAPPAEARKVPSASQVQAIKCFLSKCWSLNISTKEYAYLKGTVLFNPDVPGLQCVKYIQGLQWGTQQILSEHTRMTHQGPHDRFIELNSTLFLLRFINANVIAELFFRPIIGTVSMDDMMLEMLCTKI
SF1 mutant ctr: nonselective inhibitor or artifact in SF-1 mutant DAX1 counter-screen; shares compounds with DAX1 inh-1; inhibition, % at 6.8 µM; 2,400 compounds, 78% hits; HEK293 StAR-luciferase, SF-1 AF2 mutant, luminescence; AID 652136;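 active = inhibition above the mean of all tested compounds plus 3 SD, cut at about 3% in these data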;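 also: 0% = DAX-1 transfected cells with DMSO and 100% = cells without DAX-1 with DMSO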
The depositor's hits bear a star. The list is not random: actives were taken first. Their share in the collection is about 4.5%.

CN(CCO)c1c2c(nc3cc(-c4cccc(F)c4)nn13)CCCC2 was read as hcDAF-12 act 3, FXN GAA850 act 7, ssDAF-12 act 1, DAX1 inh-1 6.4*, DAX1 inh-2 1, hgDAF12 agonist 9, DAX1 conf 10* and SF1 mutant ctr 4.0*.
CC(C)c1ccc(NC(=O)O[C@@H]2CC[C@@]34CCCN3C(=O)CCC[C@H]4C2)cc1 was read as hcDAF-12 act -2, ssDAF-12 act -2 and hgDAF12 agonist 1.
For NCCCn1c(C(=O)c2ccc(Cl)cc2)c2ccc(C(F)(F)F)cc2[n+]1[O-] the results were hcDAF-12 act 5, FXN GAA850 act 2, ssDAF-12 act 0, DAX1 inh-1 0, DAX1 inh-2 1 and hgDAF12 agonist 0.
c1ccc(Cn2cc(CCOCc3ccccn3)c3ccccc32)cc1 was read as hcDAF-12 act 2, ssDAF-12 act 0.9*, DAX1 inh-1 4.9*, hgDAF12 agonist 9, DAX1 conf 2 and SF1 mutant ctr 2.
Screening O=C1c2ccccc2C(=O)N1CCOc1ccccc1Br returned hcDAF-12 act 1, FXN GAA850 act 5, ssDAF-12 act 1, DAX1 inh-1 4.8*, DAX1 inh-2 2, hgDAF12 agonist 6, DAX1 conf 4.3* and SF1 mutant ctr 1.
For c1ccc(N=NN2CCOCC2)cc1 the results were hcDAF-12 act 0, FXN GAA850 act -1, ssDAF-12 act -1, DAX1 inh-1 0, DAX1 inh-2 1 and hgDAF12 agonist 2.
For O=C(COc1ccc2ccccc2c1Br)Nc1cccnc1 the results were hcDAF-12 act -1, FXN GAA850 act -2, ssDAF-12 act -1, DAX1 inh-1 5.1*, DAX1 inh-2 0, hgDAF12 agonist 2, DAX1 conf 4.2* and SF1 mutant ctr 2.
For CCOc1ccc(-c2cc(C(=O)Nc3ccc(F)cc3)[nH]n2)c(C)c1 the results were hcDAF-12 act 3, FXN GAA850 act 4, ssDAF-12 act 0, DAX1 inh-1 7.4*, hgDAF12 agonist 12*, DAX1 conf 10* and SF1 mutant ctr 6.7*.
Screening O=C(NC(=S)Nc1ccc2nc[nH]c2c1)c1ccccc1 returned hcDAF-12 act 0, FXN GAA850 act 3, ssDAF-12 act 0, DAX1 inh-1 6.5*, DAX1 inh-2 1, hgDAF12 agonist 6, DAX1 conf 5.9* and SF1 mutant ctr 3.1*.
`O=C1/C(=C/c2ccc([N+](=O)[O-])cc2)C=C(c2ccccc2)N1c1ccccc1` gave hcDAF-12 act 2, FXN GAA850 act -1, ssDAF-12 act 0, DAX1 inh-1 -1, DAX1 inh-2 -1 and hgDAF12 agonist 0.
`CCOC(=O)N1CCN(C(=O)C[C@H]2C(=O)N(CCCOC)C3=CCCCC[C@]32C(=O)OC)CC1` gave hcDAF-12 act -1, ssDAF-12 act -2, DAX1 inh-1 2 and hgDAF12 agonist -2.
Cc1ccc(S(=O)(=O)Nc2cccc(C(=O)NCC3(N4CCCCC4)CCCCC3)c2)cc1F was read as hcDAF-12 act 1, FXN GAA850 act 0, ssDAF-12 act -1, DAX1 inh-1 6.2*, DAX1 inh-2 0, hgDAF12 agonist -1, DAX1 conf 4.6* and SF1 mutant ctr 3.8*.
For COC(=O)C1CN(Cc2ccccc2)CCS(=O)(=O)N1Cc1cn(Cc2ccc(Cl)cc2)nn1 (stereo not given) the results were hcDAF-12 act -1, ssDAF-12 act -1, DAX1 inh-1 -1 and hgDAF12 agonist 0.
`O=C1N2CCc3ccccc3C2CS(=O)(=O)N1Cc1ccc(F)cc1` (stereo not given) gave hcDAF-12 act -3, ssDAF-12 act -1, DAX1 inh-1 -1 and hgDAF12 agonist -2.
COc1ccc(OCc2cc(C(=O)N(C)Cc3cnccn3)no2)c(Cl)c1 was read as hcDAF-12 act 2, FXN GAA850 act 2, ssDAF-12 act 0, DAX1 inh-1 0, DAX1 inh-2 1 and hgDAF12 agonist 8.
Screening O=C(Oc1ccccc1)c1cccc2cccc(C(=O)Oc3ccccc3)c12 returned hcDAF-12 act -2, ssDAF-12 act -1, DAX1 inh-1 0 and hgDAF12 agonist 0.
`O=S(=O)(Nc1cccc(-c2ccc(N3CCCCCC3)nn2)c1)c1ccccc1F` gave hcDAF-12 act 4, FXN GAA850 act 2, ssDAF-12 act -1, DAX1 inh-1 5.8*, DAX1 inh-2 1, hgDAF12 agonist 4, DAX1 conf 6.1* and SF1 mutant ctr 2.
`Cc1nn(-c2ccccc2)nc1C(=O)Nc1ccccc1C(=O)NCC1CC1` gave hcDAF-12 act -2, ssDAF-12 act -1, DAX1 inh-1 0 and hgDAF12 agonist -2.
O=C(CSc1nnc(COc2ccccc2)n1-c1ccc(Cl)cc1)Nc1ccc(OCc2ccccc2)cc1 was read as hcDAF-12 act -1, ssDAF-12 act -1, DAX1 inh-1 0 and hgDAF12 agonist 2.
Screening O=C(CSc1nnc(-c2ccncc2)o1)Nc1cc(F)ccc1F returned hcDAF-12 act 3, FXN GAA850 act 3, ssDAF-12 act -1, DAX1 inh-1 4.9*, DAX1 inh-2 1, hgDAF12 agonist 13*, DAX1 conf 5.2* and SF1 mutant ctr 5.9*.
Screening CCN(C[C@H]1N[C@@](C)(C(=O)OC)[C@H]2C(=O)N(Cc3ccccc3)C(=O)[C@@H]12)C(=O)COC returned hcDAF-12 act 1, FXN GAA850 act -1, ssDAF-12 act 0, DAX1 inh-1 5.9*, DAX1 inh-2 0, hgDAF12 agonist 1, DAX1 conf 0 and SF1 mutant ctr 0.
O=C(Nc1nc(-c2ccc3c(c2)OCCO3)cs1)C1CCCC1 was read as hcDAF-12 act 5, FXN GAA850 act 5, ssDAF-12 act -1, DAX1 inh-1 4.7*, DAX1 inh-2 5.8*, hgDAF12 agonist 8, DAX1 conf 12* and SF1 mutant ctr 3.9*.
Screening Cn1c(-c2ccccc2)cc(=O)cc1-c1ccccc1 returned hcDAF-12 act 1, FXN GAA850 act 4, ssDAF-12 act -1, DAX1 inh-1 1, DAX1 inh-2 0 and hgDAF12 agonist 1.
